# According to the supplement of paper PMC12494721:
# Where a name gives a salt, the structure may show the parent alone.
# Experiments:
# Conditions in all cases: incubation time: 27 h, anaerobic, 37 °C;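 for the amine columns active = adjusted P below 0.05 in both replicates with a change the same way and a mean fold change under 0.8 or over 1.25; inactive = the rest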
# [1] = system: Clostridium sporogenes DSM 1664; test: growth (OD595) fold change vs plate DMSO controls (fold change (ratio)); higher = more growth
# Outline: (§1)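 Shaken 96-well cultures in mGAM, grown anaerobically for 27 h at 37 °C, were read at 595 nm. OD came from blank-subtracted readings, corrected for background with 20 µM compound solutions in water and scaled by a calibration factor of 5. Growth is the fold change versus the plate's median DMSO control. Values average 2 biological replicates, and any fold change above 1.5 is NA.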
# [2] = system: Escherichia coli IAI1; test: as above
# Outline: as §1
# [3] = system: Klebsiella aerogenes DSM 30053; test: as above
# Outline: as §1
# [4] = system: Ruminococcus gnavus DSM 108212; test: as above
# Outline: as §1
# [5] = system: Klebsiella aerogenes DSM 30053; test: fold change of Histamine concentration vs plate DMSO controls (fold change (ratio)); higher = more amine produced, active = hit call of the paper (significant change in both replicates, either direction)
# Outline: (§2)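 Extracts of whole anaerobic mGAM cultures were analysed for amines by LC–triple-quadrupole MS with dynamic MRM and external calibration curves, with drift corrected within batch. Four gut strains were grown at 37 °C for 27 h in 80 µL wells with compounds at 20 µM final, sweeteners at 50 µM final. Each value expresses fold change over plate DMSO controls. The average of 2 biological replicates is shown.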
# [6] = system: Clostridium sporogenes DSM 1664; test: fold change of Tryptamine concentration vs plate DMSO controls (fold change (ratio)); higher = more amine produced, active = hit call of the paper (significant change in both replicates, either direction)
# Outline: as §2
# [7] = system: Ruminococcus gnavus DSM 108212; test: as above
# Outline: as §2
# [8] = system: Escherichia coli IAI1; test: fold change of Putrescine concentration vs plate DMSO controls (fold change (ratio)); higher = more amine produced, active = hit call of the paper (significant change in both replicates, either direction)
# Outline: as §2
# [9] = system: Klebsiella aerogenes DSM 30053; test: as above
# Outline: as §2
# [10] = system: Escherichia coli IAI1; test: fold change of Cadaverine concentration vs plate DMSO controls (fold change (ratio)); higher = more amine produced, active = hit call of the paper (significant change in both replicates, either direction)
# Outline: as §2
# [11] = system: Klebsiella aerogenes DSM 30053; test: as above
# Outline: as §2
# [12] = system: Ruminococcus gnavus DSM 108212; test: fold change of 2-Phenylethylamine concentration vs plate DMSO controls (fold change (ratio)); higher = more amine produced, active = hit call of the paper (significant change in both replicates, either direction)
# Outline: as §2
Structure (SMILES),growth [1],growth [2],growth [3],growth [4],fold change of Histamine concentration [5],fold change of Tryptamine concentration [6],fold change of Tryptamine concentration [7],fold change of Putrescine concentration [8],fold change of Putrescine concentration [9],fold change of Cadaverine concentration [10],fold change of Cadaverine concentration [11],fold change of 2-Phenylethylamine concentration [12]
CC1CS(=O)(=O)CCN1/N=C/c1ccc([N+](=O)[O-])o1 (centres undefined) [Nifurtimox] (20 µM),1.13,1.03,0.924,1.04,0.593 (active),0.895 (inactive),0.971 (inactive),0.949 (inactive),0.949 (inactive),0.974 (inactive),0.998 (inactive),1.03 (inactive)
Cc1onc(-c2c(Cl)cccc2Cl)c1C(=O)N[C@@H]1C(=O)N2[C@@H]1SC(C)(C)[C@@H]2C(=O)O [Dicloxacillin sodium salt hydrate] (20 µM),0.000771,0.996,0.975,0.165,1.01 (inactive),0.0119 (active),0.05 (active),0.979 (inactive),1.01 (inactive),1.03 (inactive),0.994 (inactive),0.0548 (active)
COc1ccc(CN(CCN(C)C)c2ccccn2)cc1 [Pyrilamine maleate] (20 µM),1.02,0.962,0.981,0.868,1.02 (inactive),1.02 (inactive),1.02 (inactive),0.811 (inactive),1.07 (inactive),1.57 (active),1.04 (inactive),0.963 (inactive)
CC(C)(C)C(=O)OCOC(=O)[C@@H]1N2C(=O)[C@@H](NC(=O)[C@H](N)c3ccccc3)[C@H]2SC1(C)C [Pivampicillin] (20 µM),0,0.949,0.986,0,1.04 (inactive),0.0632 (active),0.0656 (active),1.01 (inactive),1 (inactive),0.968 (inactive),0.976 (inactive),0.0585 (active)
CCc1cccc2c3c([nH]c12)C(CC)(CC(=O)O)OCC3 (centres undefined) [Etodolac] (20 µM),1.08,1.03,1.1,1.06,1.06 (inactive),0.981 (inactive),1.06 (inactive),0.968 (inactive),0.949 (inactive),0.975 (inactive),0.991 (inactive),1.12 (inactive)
CC(=O)CC(c1ccc([N+](=O)[O-])cc1)c1c(O)c2ccccc2oc1=O (centres undefined) [Acenocoumarol] (20 µM),0.894,1.02,1.02,0.886,0.909 (inactive),0.94 (inactive),1.01 (inactive),1.05 (inactive),0.989 (inactive),1.01 (inactive),1.01 (inactive),1.02 (inactive)
CCS(=O)(=O)CCn1c([N+](=O)[O-])cnc1C [Tinidazole] (20 µM),0,0.988,0.99,0.176,0.852 (inactive),0.0351 (active),0.0414 (active),1.01 (inactive),0.977 (inactive),1.04 (inactive),0.993 (inactive),0.0315 (active)
C[C@@H]1C[C@H]2[C@@H]3C[C@H](F)C4=CC(=O)C=C[C@]4(C)[C@@]3(F)[C@@H](O)C[C@]2(C)[C@@]1(O)C(=O)COC(=O)C(C)(C)C [Flumethasone pivalate] (20 µM),0.889,0.954,1,0.811,1.04 (inactive),1 (inactive),1.04 (inactive),1 (inactive),0.998 (inactive),1.02 (inactive),0.984 (inactive),1.05 (inactive)
CC(=O)[C@H]1CC[C@H]2[C@@H]3C=CC4=CC(=O)CC[C@@]4(C)[C@@H]3CC[C@]12C [Dydrogesterone] (20 µM),1.08,0.983,0.99,0.994,1.03 (inactive),0.933 (inactive),0.978 (inactive),0.911 (inactive),1.01 (inactive),1.04 (inactive),0.983 (inactive),1 (inactive)
CCC[C@@H]1C[C@@H](C(=O)N[C@@H]([C@H]2O[C@H](SC)[C@H](OP(=O)(O)O)[C@@H](O)[C@H]2O)[C@H](C)Cl)N(C)C1 [Clindamycin Phosphate] (20 µM),0.836,1.04,0.998,0.709,1.01 (inactive),0.917 (inactive),0.844 (inactive),1.02 (inactive),1.01 (inactive),0.987 (inactive),0.999 (inactive),0.86 (inactive)
C=C1c2c(Cl)ccc(O)c2C(O)=C2C(=O)[C@]3(O)C(O)=C(C(N)=O)C(=O)[C@@H](N(C)C)[C@@H]3[C@@H](O)[C@H]12.O=C(O)c1cc(S(=O)(=O)O)ccc1O [Meclocycline sulfosalicylate] (20 µM),0.0138,0.000715,0.0719,0.113,0.0573 (active),0.0133 (active),0.0772 (active),0.14 (active),0.444 (active),0.447 (active),0.514 (active),0.11 (active)
CCOc1ccc(NC(C)=O)cc1 [Phenacetin] (20 µM),1.11,1.02,1.01,1.3,1.03 (inactive),0.966 (inactive),0.999 (inactive),1.07 (inactive),1.02 (inactive),0.997 (inactive),1.01 (inactive),0.992 (inactive)
